IL1B cytotox – HUVEC cytotoxicity counter-screen, IL-1B stimulated; hit rate 0.41% among 94,000; HUVEC cell count loss, Hoechst imaging; cell count reduction, % at 2 µM; AID 845;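 active = cell count reduction more than 3 SD above the screen-wide mean, cut at about 70% in these data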;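 also: normalized per plate to untreated control cells as the no-loss baseline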
TNFa cytotox – HUVEC cytotoxicity counter-screen, TNF alpha stimulated; HUVEC TNFalpha-stimulated, Hoechst cell count, imaging; cell count reduction, % at 2 µM; hit rate 0.17% among 93,000; AID 848;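 active = cell count reduction exceeding the screen mean by over 5 SD, scaled to untreated wells per plate, cut at about 78% in these data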;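 also: cells counted after 24 h of TNF alpha exposure following the 1 h pretreatment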
NFkB transloc inh – blocks IL-1B driven NFkB nuclear translocation in HUVEC cells; HUVEC IL-1B NFkB p65 nuclear translocation imaging; inhibition, % at 2 µM; hit rate 0.43% among 94,000; AID 796;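 active = inhibition above about 30% together with a positive call from visual inspection of the well image, limit read from the data; inconclusive = inhibition above a set limit but visual check negative; inactive = inhibition not above a set limit, visual check negative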;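 also: nuclear over cytoplasmic p65 intensity ratio measured by imaging; 0% = IL-1B stimulated DMSO wells and 100% = unstimulated DMSO wells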
IL1B NFkB pot – enhances IL-1B driven NFkB nuclear translocation | HUVEC IL-1B NFkB p65 nuclear translocation imaging | activation, % at 2 µM | hit rate 0.3% among 94,000 | AID 819;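 active = activation above 40%, about the mean plus 3 SD, also judged a hit on visual image review; inconclusive = activation above 40% but not a hit on visual review; inactive = activation not above 40% and no visual hit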;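 also: percent activation is computed from the nuclear over cytoplasmic p65 intensity ratio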
VCAM1 TNFa inh – reduces TNF alpha induced VCAM1 expression in HUVEC | hit rate 0.48% among 95,000 | HUVEC TNFa-induced VCAM-1 immunofluorescence, high-content imaging | inhibition, % at 2 µM;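 active = inhibition above the batch mean plus 3 SD, with images confirmed as a hit by eye, cut at about 37% in these data; inconclusive = inhibition above that limit but hit not confirmed in images; inactive = inhibition not above that limit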;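 also: 0% = TNF-stimulated DMSO wells and 100% = unstimulated control wells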
E-sel TNF inh – TNF alpha driven E-selectin expression inhibition; HUVEC TNFa-induced E-selectin immunofluorescence, high content; inhibition, % at 2 µM; hit rate 0.71% among 120,000; AID 1246;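 active = inhibition above the batch mean plus 3 SD, and confirmed as a hit on visual image review, cut at about 43% in these data; inconclusive = passes the inhibition cutoff but fails visual image review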;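 also: 0% = TNF-stimulated DMSO wells and 100% = unstimulated control wells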
The depositor's hits bear a star; u = inconclusive; x = no result given. In the library only some 1.7% were active in any assay of this set; here they are far more common.

SMILES	IL1B cytotox	TNFa cytotox	NFkB transloc inh	IL1B NFkB pot	VCAM1 TNFa inh	E-sel TNF inh
O=C(c1ccco1)N1N=C2CCCCCC2C1(O)C(F)(F)F (stereo not drawn)	x	x	x	x	x	-0.2
Cc1ccc(C)c(NC(=S)NC(NC(=O)N(C)C)C(Cl)(Cl)Cl)c1 (stereo not drawn)	16.4	-8.2	-1.0	1.0	-5.2	10.4
CCOC(=O)N1CCC(NC(=O)c2cc(C(=O)NC3CCCC3)ccc2CO)CC1	40.0	-2.3	60.7*	-60.7	5.2	x
O=C(CCn1c(=O)oc2ccccc21)N1CCN(C(c2ccccc2)c2ccccc2)CC1	8.9	-6.8	3.4	-3.4	-8.0	x
COC(=O)c1cc(COc2ccc3oc(C)c(C(=O)OC)c3c2)c(C)o1	-218.1	-6.3	-16.4	16.4	-2.3	11.0
C1=C(c2ccc(-c3ccccc3)cc2)Nc2ncnn2C1c1ccco1 (stereo not drawn)	4.3	0.8	-3.1	3.1	-2.2	64.5*
COc1ccccc1OCCN1CSC(=S)N(C)C1	x	x	x	x	x	20.7
O=C(Nc1ccc2nc(-c3ccccc3)oc2c1)c1ccco1	-39.3	-1.3	-40.3	40.3*	-17.1	-11.0
O=C1Nc2ccccc2/C1=C\c1cccn1-c1ccc(OC(F)(F)F)cc1	-1.2	15.7	-7.2	7.2	-23.9	-5.0
OCCSc1ncnc2c1oc1ccccc12	-10.3	-14.4	32.0*	-32.0	-13.1	5.9
CC1=C(C(N)=O)C(c2ccc(Cl)cc2Cl)n2ncnc2N1 (stereo not drawn)	63.3	11.3	95.8*	-95.8	18.4	-6.5
O=C(NCCCN1CCN(c2cccc(Cl)c2)CC1)c1cccc(N2CCCC2=O)c1	-18.6	0.7	-45.8	45.8*	18.7	-18.3
CCCCOC(=O)Nc1ccc(C)c(Cl)c1	90.7*	-8.8	27.9	-27.9	-2.9	0.4
CCOC(=O)C1CCN(S(=O)(=O)c2cn(C)c(=O)n(C)c2=O)CC1	x	x	x	x	x	-29.6
CCOc1ccc(NC(=O)C2CCC(N3C(=O)C4CC=CCC4C3=O)CC2)cc1 (stereo not drawn)	-21.5	-27.5	4.9	-5.0	1.2	u
CC(C)c1cc(C(=O)N2CCCC(CCC(=O)NCc3ccccc3F)C2)n(C)n1 (stereo not drawn)	x	x	x	x	x	-32.5
CCOCC(=O)Nc1nnc(COC)s1	-5.3	-6.0	-0.7	0.7	5.3	-30.5
COc1ccc(-c2cc(C(F)F)n3ncc(C(=O)Nc4cc(C)on4)c3n2)cc1	x	x	x	x	x	-0.8
COc1ccccc1C(=O)OCC(=O)Nc1ccc(Cl)cn1	x	x	x	x	x	-20.8
Cc1c(Br)c([N+](=O)[O-])nn1CC(=O)Nc1sc2c(c1C(=O)OC(C)C)CCCC2	19.2	-4.5	12.0	-12.0	10.2	63.8*
Cc1c(Br)c([N+](=O)[O-])nn1CCCC(=O)Nc1sc2c(c1C#N)CCC2	x	x	x	x	x	24.5
Clc1cccc(CSc2nnc(-c3sccc3-n3cccc3)o2)c1	12.3	-7.3	2.3	-2.3	-3.4	81.5*
O=C(CSc1ccc2ccccc2c1)Nn1cnnc1	7.1	-25.8	-49.7	49.7*	-4.4	15.3
COc1ccc(N2C(=O)CCC2(C#N)c2ccc(Br)cc2)cc1 (stereo not drawn)	-1.7	-9.4	-14.6	14.6	9.2	99.8*
COC(=O)N1[C@H](C)C=C[C@]1(Cc1ccccc1)C(=O)O	x	x	x	x	x	96.2*
SMILES	IL1B cytotox	TNFa cytotox	NFkB transloc inh	IL1B NFkB pot	VCAM1 TNFa inh	E-sel TNF inh
CCOC(=O)CCS(=O)(=O)c1nc(-c2ccccc2)cc(C(F)(F)F)n1	31.6	15.2	14.6	-14.6	38.3	48.1
O=S1(=O)CCC(NC(=S)N2CCCCCC2)C1 (stereo not drawn)	x	x	x	x	x	69.9*
COCC(C)NC(=O)CCS(=O)(=O)c1nc(-c2ccc(OC)cc2)cc(C(F)(F)F)n1 (stereo not drawn)	x	x	x	x	x	82.6*
CN1C(=O)S/C(=C\c2ccccc2OCc2ccc(C(=O)O)cc2)C1=O	x	x	x	x	x	100.0*
O=C(Nc1ccc(F)cc1)C1=CC(=O)N2CCN=C2S1	x	x	x	x	x	-9.8
Cc1ccc(NCC(=O)Nc2cccc(S(=O)(=O)N(C)C)c2)c(Cl)c1	x	x	x	x	x	29.3
Cn1c2c(c(=O)n(C)c1=O)C(c1ccc(Cl)cc1)C(C#N)=C(N)O2 (stereo not drawn)	x	x	x	x	x	19.3
CC1(C)CC(=O)C(CC(=O)NC2CCCc3ccccc32)C(=O)C1 (stereo not drawn)	x	x	x	x	x	2.6
COC1(c2ccccc2)NC(=S)NN=C1c1ccccc1 (stereo not drawn)	-17.2	100.0*	-3.7	3.7	u	3.2
CCCc1cc(=O)[nH]c(SCC(=O)Nc2nonc2N)n1	10.2	-34.3	-5.3	5.3	86.1*	-11.0
CCOC(=O)CC(NC(=O)C1c2ccccc2Oc2ccccc21)c1ccccc1Cl (stereo not drawn)	x	x	x	x	x	0.5
COC(=O)c1oc2ccc(Br)cc2c1-n1cccc1	-80.9	-3.6	39.6*	-39.6	-2.6	-4.2
CCOc1ccc2nc(NC(=O)CSC3=NCCS3)sc2c1	-13.7	1.0	-6.4	6.4	-3.8	29.2
O=C(Cn1ncc2c(=O)oc3ccccc3c21)N1CCc2ccccc2C1	x	x	x	x	x	90.5*
COc1ccc(CCn2c(SCC(=O)Nc3cc(C)on3)nc3ccccc3c2=O)cc1OC	-5.4	86.7*	2.9	-2.9	38.0	x
O=c1cc(CO)oc(C(Nc2ccccn2)c2ccccc2F)c1O (stereo not drawn)	-14.6	-19.0	-29.4	29.4	-2.7	68.0*
COc1ccc(/C=N/OCC(=O)NCc2cccs2)c(OC)c1	x	x	x	x	x	6.9
CCOC(=O)c1nnn(-c2nonc2N)c1-c1ccc(C)cc1	-19.5	-13.9	-9.9	9.9	2.0	-8.2
O=c1[nH]cc([N+](=O)[O-])cc1Br	x	x	x	x	x	-9.9
COc1cccc(-c2nn(-c3ccccc3)cc2CN(C)Cc2c(C)nc3ccccn23)c1	x	x	x	x	x	23.9
Cc1cc(C)cc(NC(=O)c2ccc([N+](=O)[O-])o2)c1	x	x	x	x	x	75.8*
O=C(C1CC12CCCC2)N1CCC(CO)(Cc2ccccc2Cl)CC1 (stereo not drawn)	x	x	x	x	x	-12.5
CC1CCN(CCOc2ccc(Cl)c(Cl)c2)CC1	x	x	x	x	x	1.4
Cc1ccc(C(C(=O)NC(C)(C)C)N(Cc2cccnc2)C(=O)C(=O)NC2CCCCC2)o1 (stereo not drawn)	x	x	x	x	x	6.9
Cc1ccc(CNC(=O)C(Cc2ccccc2)NS(=O)(=O)c2cccs2)cc1 (stereo not drawn)	-4.3	1.7	32.9*	-32.9	8.0	2.9
CCOc1ccc(N(CC(=O)Nc2cccc(OC)c2)S(=O)(=O)c2c(C)noc2C)cc1	-18.2	-16.4	49.5*	-49.5	14.6	x
COc1ccc(C2=NNC(c3cccs3)=Nc3ccc(OC)cc32)cc1	11.0	-17.8	-13.6	13.6	8.6	74.3*

Bioassay records: PubChem BioAssay, Columbia University Molecular Screening Center
